BL2 CD40 inh: inhibitors of CD40-induced NF-kB signaling, primary screen, BL2 cells, luciferase reporter, single point | CD40L-induced, 4 h | 0.94% of 83,000 active | inhibition, % at 10 µM;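 active means mean inhibition of at least 50% with a set share of replicates also reaching that level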;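 further: 0% = neutral control wells and 100% = IKK inhibitor VII at 50 µM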
The depositor's hits bear a star; [ ] = another dose, or the depositor's remark. This is one part of a sample in which hits are shown more often than they occur.

SMILES | BL2 CD40 inh
c1cncc(-c2ccc(C3[C@H]4CNC[C@@H]3N4CC3CC3)cc2)c1 (stereo not given in full) | 3[25 µM]
O=C1CC[C@@]2(O)[C@H]3Cc4ccc(O)c5c4[C@@]2(CCN3CC2CC2)[C@H]1O5 | -6
CS(=O)(=O)N1C[C@@H]2C(c3ccc(Br)cc3)[C@H](C1)N2CC1CC1 (stereo not given in full) | 3
COC(=O)C=CC(=O)NC1CCC2(O)C3Cc4ccc(O)c5c4C2(CCN3CC2CC2)C1O5 (stereo not given) | 5[25 µM]
COc1ccccc1CN1[C@H](CO)[C@@H](c2ccccc2)C12CN(C(=O)Cc1ccccc1)C2 | 15[25 µM]
O=C1/C(=C/c2ccccc2)C[C@@]2(O)C3Cc4ccc(O)c5c4[C@@]2(CCN3CC2CC2)[C@H]1O5 | 85*[25 µM]
C[C@H]1CN([C@@H](C)CO)C(=O)c2c(c3ccccc3n2C)-c2ccccc2CO[C@H]1CN(C)C(=O)Oc1ccccc1 | 11
OC[C@@H]1[C@@H]2c3ccccc3NC[C@@H]2N1Cc1cccnc1 | -11[25 µM]
COC(=O)[C@@H]1[C@@H](CO)[C@@H]2Cn3c(ccc(-c4ccc(F)cc4)c3=O)[C@H]1N2C(=O)c1ccccc1F | -13[25 µM]
C=CCN1CCC23c4c5ccc(O)c4OC2/C(=N\NC(=O)c2ccccc2)CCC3(O)C1C5 (stereo not given) | -12[25 µM]
CC(C)NC(=O)N1C[C@@H]2C(c3ccc(Br)cc3)[C@H](C1)N2CC1CC1 (stereo not given in full) | 18
